# Test results taken from ChEMBL document CHEMBL1201862, “PubChem BioAssay data set” (2004).
# Values joined by “and” are separate entries in the source; they are usually repeats but may differ in a detail not shown here. Identical values can stand only once.
# Assay: Mycobacterium tuberculosis growth inhibition, dose response, 7H9 media, purified and synthesized compounds, set 8 (AID 588447); call rule not given here
# Format: functional
row,SMILES,IC90
1,CC1CCCN(C(=O)c2ccc(CNc3c(N4CCCCC4)c(=O)c3=O)cc2)C1 (centres undefined),> 100 µM (active)
2,CC1CC(C)CN(C(=O)C2CCC(CNc3c(N4CCCCC4)c(=O)c3=O)CC2)C1 (centres undefined),> 75 µM (active) and > 100 µM (active)
3,COc1ccc(N2CCN(C(=O)c3ccc(CNc4c(N5CCOCC5)c(=O)c4=O)cc3)CC2)cc1,> 100 µM (active)
4,CC1CCCN(C(=O)C2CCC(CNc3c(N4CCCCC4)c(=O)c3=O)CC2)C1 (centres undefined),> 100 µM (active)
5,O=C(c1ccc(CNc2c(N3CCCC3)c(=O)c2=O)cc1)N1CCc2ccccc2C1,> 100 µM (active)
6,CC(=O)c1ccc(NC(=O)c2ccc(CNc3c(N4CCOCC4)c(=O)c3=O)cc2)cc1,> 100 µM (active)
7,CC1CC(C)CN(C(=O)c2ccc(CNc3c(N4CCCC4)c(=O)c3=O)cc2)C1 (centres undefined),> 100 µM (active)
8,CCOC(=O)CSc1ncnc2c1cnn2-c1ccccc1,> 75.1 µM (active)
9,Cc1cccc(N2CCN(C(=O)c3ccc(CNc4c(N5CCC(C)CC5)c(=O)c4=O)cc3)CC2C)c1 (centres undefined),> 76.5 µM (active)
10,CC1CCN(C(=O)c2ccc(CNc3c(N4CCCC4)c(=O)c3=O)cc2)CC1,> 100 µM (active)
11,O=C(C1CCC(CNc2c(N3CCCCC3)c(=O)c2=O)CC1)N1CCCCC1 (centres undefined),> 100 µM (active)
12,O=C(NCCc1ccc(Cl)cc1)c1ccc(CNc2c(N3CCOCC3)c(=O)c2=O)cc1,> 100 µM (active)
13,CC(C)OC(=O)CSc1ncnc2c1cnn2-c1ccccc1,> 100 µM (active)
14,O=C(NCCc1ccc(Cl)cc1)C1CCC(CNc2c(N3CCCCC3)c(=O)c2=O)CC1 (centres undefined),> 100 µM (active)
